# In the supplement of paper PMC8728848:
# The entries come from a sample that favours the strongest signals as a whole.
# B1: Gs78B-bfa-542-29-542 (Bacteroides fragilis) (protein)
# chain: SEDINRNPLLPTKEDEKMDGVIYGAYLPNLEKSVIPIGTASESTEPVNRYQIGVNLAGDAWAGYMSPRDNKFNGSKNFTNYFMYENWVNYVYSFMVTDVYSPWMQIKRISQDEGTRNDEIYALAQIIKIAALHRTTDMFGPIPYSQVGKGSFKVAYDSQESVYRSFLKELEEAVQTLDDYSNKSKEVLPAFDIVYNGDVNKWMRFANSLMLRLAIRVRFADAGLAKEYAEKAVKHPAGLINSKELAAQMGKGAGLQMKNPLKVINEEYNDTRMGATIYSYLAGYNDARAAVYFVKNNGFKAVRCGIAKSGDAYNGFTRPNVHEDDPLYWMKASEVCFLKAEGALAGFDMGGSAGDFYNAGIRMSFSENGLDNSSAETYLKDSTRKPANYTDTSNGELSANAPSSITIRWENGATEEEKLERIITQKYLAIFPNGQEAWTEWRRTGYPRQIVVAENKTNSAVLIGNGYDLGGVRRLPYPRTEYEQNGENLHNAISQYLGGVDNAATKVWWDKKSK
# Key:
# Assay in all cases: glycan array binding signal (z-score within array); higher = stronger binding
# Details in all cases: glycan notation: IUPAC condensed, linker removed
# GalNAc3S(b1-4)GlcNAc3S = target: GalNAc3S(b1-4)GlcNAc3S
# Summary of the method: (§1)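 Glycan array binding is given as a within-array Z-score, which can be read as non-binding when negative. The arrays, 3228 of them, came from the Consortium for Functional Glycomics database and were retained only where the protein sequence was available. Z-scores were averaged across arrays of the same protein sequence at different concentrations or buffers and across linkers.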
# GalNAc6S(b1-4)GlcNAc = target: GalNAc6S(b1-4)GlcNAc
# Summary of the method: as §1
# Glc(b1-6)Glc = target: Glc(b1-6)Glc
# Summary of the method: as §1
# GlcA(b1-6)Gal = target: GlcA(b1-6)Gal
# Summary of the method: as §1
# [1] = target: GlcNAc(a1-4)Gal(b1-4)GlcNAc(b1-3)Gal(b1-4)GlcNAc
# Summary of the method: as §1
# [2] = target: GlcNAc(b1-2)[GlcNAc(b1-4)]Man(a1-3)[GlcNAc(b1-4)][GlcNAc(b1-2)Man(a1-6)]Man(b1-4)GlcNAc(b1-4)GlcNAc
# Summary of the method: as §1
# [3] = target: GlcNAc(b1-2)[GlcNAc(b1-6)]Man(a1-6)[GlcNAc(b1-4)][GlcNAc(b1-2)Man(a1-3)]Man(b1-4)GlcNAc(b1-4)GlcNAc
# Summary of the method: as §1
# [4] = target: GlcNAc(b1-3)Gal(b1-3)GalNAc
# Summary of the method: as §1
# [5] = target: GlcNAc(b1-3)Gal(b1-4)GlcNAc(b1-2)Man(a1-3)[GlcNAc(b1-3)Gal(b1-4)GlcNAc(b1-2)Man(a1-6)]Man(b1-4)GlcNAc(b1-4)GlcNAc
# Summary of the method: as §1
# [6] = target: GlcNAc(b1-4)Gal(b1-4)GlcNAc
# Summary of the method: as §1
# GlcNAc(b1-6)GalNAc = target: GlcNAc(b1-6)GalNAc
# Summary of the method: as §1
# Kdn(a2-3)Gal(b1-4)GlcNAc = target: Kdn(a2-3)Gal(b1-4)GlcNAc
# Summary of the method: as §1
# [7] = target: Man(a1-2)Man(a1-6)[Man(a1-3)]Man(a1-6)[Man(a1-2)Man(a1-2)Man(a1-3)]Man
# Summary of the method: as §1
# [8] = target: Man(a1-3)[Man(a1-6)]Man(a1-6)[Man(a1-2)Man(a1-3)]Man(b1-4)GlcNAc(b1-4)GlcNAc
# Summary of the method: as §1
# [9] = target: Neu5Ac(a2-3)Gal(b1-3)GlcNAc
# Summary of the method: as §1
# [10] = target: Neu5Ac(a2-3)Gal(b1-3)[Fuc(a1-4)]GlcNAc
# Summary of the method: as §1
# [11] = target: Neu5Ac(a2-3)Gal(b1-4)GlcNAc(b1-2)Man
# Summary of the method: as §1
# [12] = target: Neu5Ac(a2-3)Gal(b1-4)GlcNAc(b1-2)[Neu5Ac(a2-3)Gal(b1-4)GlcNAc(b1-6)]Man(a1-6)[Neu5Ac(a2-3)Gal(b1-4)GlcNAc(b1-2)Man(a1-3)]Man(b1-4)GlcNAc(b1-4)GlcNAc
# Summary of the method: as §1
# [13] = target: Neu5Ac(a2-3)Gal(b1-4)GlcNAc(b1-3)Gal(b1-4)GlcNAc(b1-3)Gal(b1-4)GlcNAc
# Summary of the method: as §1
# [14] = target: Neu5Ac(a2-3)Gal(b1-4)[Fuc(a1-3)]GlcNAc(b1-6)[Neu5Ac(a2-3)Gal(b1-3)]GalNAc
# Summary of the method: as §1
# Neu5Ac(a2-6)Gal(b1-4)Glc = target: Neu5Ac(a2-6)Gal(b1-4)Glc
# Summary of the method: as §1
# [15] = target: Neu5Ac(a2-6)Gal(b1-4)GlcNAc(b1-2)Man(a1-3)Man(b1-4)GlcNAc(b1-4)GlcNAc
# Summary of the method: as §1
# [16] = target: Neu5Ac(a2-6)Gal(b1-4)GlcNAc(b1-2)[Neu5Ac(a2-6)Gal(b1-4)GlcNAc(b1-6)]Man(a1-6)[Neu5Ac(a2-6)Gal(b1-4)GlcNAc(b1-2)Man(a1-3)][GlcNAc(b1-4)]Man(b1-4)GlcNAc(b1-4)GlcNAc
# Summary of the method: as §1
# [17] = target: Neu5Ac(a2-8)Neu5Ac(a2-3)Gal(b1-3)GalNAc(b1-4)[Neu5Ac(a2-8)Neu5Ac(a2-3)]Gal(b1-4)Glc
# Summary of the method: as §1
# [18] = target: Neu5Ac(a2-8)Neu5Ac(a2-8)Neu5Ac(a2-3)[Gal(b1-3)GalNAc(b1-4)]Gal(b1-4)Glc
# Summary of the method: as §1
# [19] = target: Neu5Ac(a2-8)Neu5Ac(a2-8)Neu5Ac(a2-8)Neu5Ac(a2-3)[GalNAc(b1-4)]Gal(b1-4)Glc
# Summary of the method: as §1
# [20] = target: Neu5Gc(a2-3)Gal(b1-4)[Fuc(a1-3)]GlcNAc
# Summary of the method: as §1
binder,measurement,setting,value
B1,glycan array binding signal (z-score),GalNAc3S(b1-4)GlcNAc3S,-0.813
same,glycan array binding signal (z-score),GalNAc6S(b1-4)GlcNAc,-0.336
same,glycan array binding signal (z-score),Glc(b1-6)Glc,-0.312
same,glycan array binding signal (z-score),GlcA(b1-6)Gal,2.77
same,glycan array binding signal (z-score),[1],-0.691
same,glycan array binding signal (z-score),[2],-0.838
same,glycan array binding signal (z-score),[3],-0.844
same,glycan array binding signal (z-score),[4],-0.48
same,glycan array binding signal (z-score),[5],-0.439
same,glycan array binding signal (z-score),[6],-0.828
same,glycan array binding signal (z-score),GlcNAc(b1-6)GalNAc,-0.233
same,glycan array binding signal (z-score),Kdn(a2-3)Gal(b1-4)GlcNAc,2.84
same,glycan array binding signal (z-score),[7],-0.844
same,glycan array binding signal (z-score),[8],3.49
same,glycan array binding signal (z-score),[9],-0.067
same,glycan array binding signal (z-score),[10],-0.793
same,glycan array binding signal (z-score),[11],2.92
same,glycan array binding signal (z-score),[12],0.079
same,glycan array binding signal (z-score),[13],-0.832
same,glycan array binding signal (z-score),[14],5.64
same,glycan array binding signal (z-score),Neu5Ac(a2-6)Gal(b1-4)Glc,-0.346
same,glycan array binding signal (z-score),[15],1.48
same,glycan array binding signal (z-score),[16],-0.454
same,glycan array binding signal (z-score),[17],0.648
same,glycan array binding signal (z-score),[18],-0.843
same,glycan array binding signal (z-score),[19],1.92
same,glycan array binding signal (z-score),[20],0.283
